Inconclusive results are not listed. Activity calls are given as the source filed them. Unless noted, calls follow the shape of the dose curve; as a rule, active = well fitted curve in the direction sought with a large enough effect; inconclusive = small, poorly fitted or top-dose-only effect, or another doubt; inactive = no such curve, though single readings can be large; an effect the other way counts as inactive or inconclusive.
How the values were obtained:
[1] = P-glycoprotein substrates identified in KB-8-5-11 adenocarcinoma cell line, qHTS therapeutic library screen (AID 1346987); also: nearly all actives have a fitted effect of over 65% in size; also: potency is read from the fitted curve at half-maximal effect
How it was run: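 Luminescence from CellTiter-Glo, read 5 min after addition, quantified survival of KB-8-5-11 (P-gp-overexpressing) cells exposed to compounds for 72 h. AC50 was derived from concentration-response curves.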

[2] = Primary qHTS for inhibitors of nuclear receptor binding SET domain protein 2 (NSD2) in an isogenic RCH-ACV NSD2 p.E1099K mutant (9B) (AID 1645876); also: nearly all actives have a fitted effect of over 70% in size; also: potency is read from the fitted curve at half-maximal effect
[3] = Primary qHTS for inhibitors of nuclear receptor binding SET domain protein 2 (NSD2) in an RCH-ACV wild type WT cells (2C) (AID 1645877); also: nearly all actives have a fitted effect of over 70% in size; also: potency is read from the fitted curve at half-maximal effect
[4] = target: Glutathione peroxidase 1 (Homo sapiens) (UniProt P07203); experiment: Primary qHTS Assay for Inhibitors of Recombinant Selenoprotein Glutathione Peroxidase 1 (GPX1) (AID 1845191); also: nearly all actives have a fitted effect of over 65% in size; also: potency is read from the fitted curve at half-maximal effect
How it was run: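 GPX1 10 nM, GR 100 nM, GSH 1 mM, NADPH 0.5 mM, CHP 0.5 mM (final). 30-min cpd preincubation, RT. Ex340/Em450 read t=0, t=15 min.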

[5] = target: Calcium and integrin-binding protein 1 (Homo sapiens) (UniProt Q99828); experiment: Primary qHTS for Identification of Calcium Integrin Binding Protein 1 (CIB1) Competitor (AID 1508620);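 also: GST tagged CIB1 binding a fluorescein labelled alphaIIb integrin peptide tracer; top concentration of the series differs between compounds; % is scaled to controls: 0 for no effect and ±100 for the full control effect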
How it was run: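 Fluorescence polarization competition: CIB1-GST (1 uM final) preincubated with compound 15 min at room temperature, then FITC-labeled alphaIIb peptide (100 nM final) added for another 15 min. Polarization read at Ex 480/Em 540.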

[6] = qHTS to identify inhibitors of the type 1 interferon - major histocompatibility complex class I in skeletal muscle: primary screen against the NCATS Mechanism Interrogation Plate v5.0 (MIPE) Libary (AID 1347411);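 also: plate controls were vehicle for no effect and reference inhibitor for full effect; nearly all actives have a fitted effect of over 65% in size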
How it was run: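 Seed engineered human myoblasts (HLA-B HiBit) in medium without dexamethasone containing 4 ng/ml IFN-beta; after 1 hr add compound titrations (top 46 uM final). Incubate 24 hrs at 37 C, lyse 10 min with HiBiT reagent, read luminescence.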

[7] = target: Phospholipid hydroperoxide glutathione peroxidase GPX4 (Homo sapiens) (UniProt P36969); experiment: Primary qHTS Assay for Inhibitors of Recombinant Selenoprotein Glutathione Peroxidase 4 (GPX4) (AID 1845192); conditions: outcome: dose series up to 50 µM unless noted; also: % is scaled to controls: 0 for no effect and ±100 for the full control effect; nearly all actives have a fitted effect of over 65% in size
How it was run: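 qHTS, GR-coupled: GPX4 200 nM + cpd 30 min RT → GSH 1 mM, NADPH 0.5 mM, GR 100 nM → CHP 0.5 mM start; fluor 340/450 at t0 and t15 min; no-enzyme wells as control.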

[8] = qHTS drug screen for cell cycle checkpoint inhibitors in PARPi-resistant BRCA-mutant ovarian cancer cell lines. (AID 1963452; calls by dose curve); conditions: PEO1/OlaR viability, CellTiter-Glo luminescence, 96 h, stronger effect = lower value
How it was run: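 PEO1, PEO4 and PEO1/OlaR ovarian cancer cells, 600 per well, exposed 96 h at 37C to a dilution series. Viability read by CellTiter-Glo luminescence, normalized to DMSO and empty wells; activity summarized as Z-AUC.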

[9] = Primary qHTS for small molecule stabilizers of the endoplasmic reticulum resident proteome: Secreted ER Calcium Modulated Protein (SERCaMP) assay (AID 1508630); also: % is scaled to controls: 0 for no effect and ±100 for the full control effect
How it was run: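 The SH-SY5Y reporter protocol was run at 3 concentrations up to 38.3 uM (primary) or 11 concentrations (follow-up): 16 h compound, 100 nM thapsigargin for 4 h, then extracellular luciferase luminescence.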

[10] = P-glycoprotein substrates identified in KB-3-1 adenocarcinoma cell line, qHTS therapeutic library screen (AID 1346986); also: % is scaled to controls: 0 for no effect and ±100 for the full control effect; nearly all actives have a fitted effect of over 60% in size
How it was run: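 72 h cell-killing screen, 500 cells/well, CellTiter-Glo luminescence. Paired lines KB-3-1/KB-8-5-11; P-gp dependence checked by tariquidar co-treatment and HEK-293 MDR-19 versus empty-vector cells.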

[11] = target: Cytochrome P450 3A4 (Homo sapiens) (UniProt P08684); experiment: qHTS Assay for Activators of Cytochrome P450 3A4 (AID 885); also: nearly all actives have a fitted effect of over 65% in size
How it was run: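 Activators are scored by enhanced luminescence from CYP3A4 conversion of luciferin-PPXE (25uM, equal to KM) to luciferin, after 60 min at RT with an NADPH-regenerating system.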

[12] = tested on: Zika virus NS2B-NS3 protease; experiment: Primary screen GU AMC qHTS for Zika virus inhibitors (AID 1347154); also: nearly all actives have a fitted effect of over 70% in size
How it was run: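 Unlinked Zika NS2B hydrophilic domain/NS3 protease domain noncovalent complex (25 nM final) in 10 mM Tris-HCl pH 8.0, 0.01% Tween 20, with AMC peptide substrate. Fluorescence (ex 340, em 450 nm) change over 15 min, room temperature; percent inhibition fitted to 4-parameter Hill equation.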

[13] = target: N-terminal Xaa-Pro-Lys N-methyltransferase 1 (Homo sapiens) (UniProt Q9BV86); experiment: Confirmatory qHTS for Inhibitors of N-terminal methyltransferase 1 (NTMT1): MTaseGlo Assay (AID 1645874)
How it was run: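 Enzyme mix (125 nM NTMT1, 100 uM SAM) + compound, 15 min RT; + 1 uM SPKRIA, 30 min RT, dark; MTase-Glo reagent 30 min, detection solution 30 min; luminescence. % inhibition vs no-enzyme/DMSO controls, 4-parameter Hill fit.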

[14] = target: Catechol O-methyltransferase (Homo sapiens) (UniProt P21964); experiment: Confirmatory Screen for Target Class Profiling of Small Molecule Inhibitors of Methyltransferases (AID 1745852; calls by dose curve; also: potency is read from the fitted curve at half-maximal effect); conditions: MTase-Glo luminescence, SAH detection, recombinant enzyme; measured here: COMT max response; stronger effect = lower value
[15] = target: Guanidinoacetate N-methyltransferase (Homo sapiens) (UniProt Q14353); experiment: as above; conditions: activity change, negative = inhibition: at 57.3 µM (top of the series) unless noted
[16] = target: Nicotinamide N-methyltransferase (Homo sapiens) (UniProt P40261); experiment: as above; conditions: MTase-Glo luminescence, SAH detection, recombinant enzyme; measured here: NNMT max response; stronger effect = lower value
[17] = target: Phenylethanolamine N-methyltransferase (Homo sapiens) (UniProt P11086); experiment: as above; conditions: MTase-Glo luminescence, SAH detection, recombinant enzyme; measured here: PNMT max response; stronger effect = lower value
[18] = measured here: PEO1 parental Z-AUC

Glutathione peroxidase 1 (Homo sapiens), sequence (P07203 whole entry, looked up): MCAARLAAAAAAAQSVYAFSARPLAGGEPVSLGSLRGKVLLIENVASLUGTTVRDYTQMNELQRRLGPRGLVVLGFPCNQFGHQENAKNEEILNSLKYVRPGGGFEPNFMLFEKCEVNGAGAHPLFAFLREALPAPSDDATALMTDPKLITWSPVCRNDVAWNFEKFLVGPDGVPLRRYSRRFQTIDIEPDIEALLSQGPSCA
Phospholipid hydroperoxide glutathione peroxidase GPX4 (Homo sapiens), sequence (P36969 whole entry, looked up): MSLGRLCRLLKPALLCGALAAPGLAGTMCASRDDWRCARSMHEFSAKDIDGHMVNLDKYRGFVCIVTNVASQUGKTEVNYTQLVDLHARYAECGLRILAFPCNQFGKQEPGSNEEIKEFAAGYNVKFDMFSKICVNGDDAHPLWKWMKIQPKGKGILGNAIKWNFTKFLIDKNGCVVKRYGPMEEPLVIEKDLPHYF
Catechol O-methyltransferase (Homo sapiens), sequence (P21964 whole entry, looked up): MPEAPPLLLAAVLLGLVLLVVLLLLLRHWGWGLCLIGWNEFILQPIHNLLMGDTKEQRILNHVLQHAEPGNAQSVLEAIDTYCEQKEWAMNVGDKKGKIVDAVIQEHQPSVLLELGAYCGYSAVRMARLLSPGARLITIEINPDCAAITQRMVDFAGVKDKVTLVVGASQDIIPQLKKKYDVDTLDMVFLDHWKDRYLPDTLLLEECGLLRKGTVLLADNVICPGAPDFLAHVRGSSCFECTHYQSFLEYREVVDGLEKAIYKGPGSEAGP
Cytochrome P450 3A4 (Homo sapiens), sequence (P08684 whole entry, looked up): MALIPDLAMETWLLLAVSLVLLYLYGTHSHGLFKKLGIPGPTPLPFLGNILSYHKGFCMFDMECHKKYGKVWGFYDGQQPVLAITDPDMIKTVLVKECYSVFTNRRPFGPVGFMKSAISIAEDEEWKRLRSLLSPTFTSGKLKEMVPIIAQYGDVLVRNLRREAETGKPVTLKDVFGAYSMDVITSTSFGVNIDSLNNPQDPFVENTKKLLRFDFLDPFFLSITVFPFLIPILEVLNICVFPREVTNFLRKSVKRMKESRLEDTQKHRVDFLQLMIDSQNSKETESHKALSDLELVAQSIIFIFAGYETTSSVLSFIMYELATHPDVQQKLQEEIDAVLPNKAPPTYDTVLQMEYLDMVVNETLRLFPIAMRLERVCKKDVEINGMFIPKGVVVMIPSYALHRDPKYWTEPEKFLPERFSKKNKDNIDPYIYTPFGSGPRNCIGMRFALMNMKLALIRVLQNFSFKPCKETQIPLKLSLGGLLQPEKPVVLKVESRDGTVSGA
Nicotinamide N-methyltransferase (Homo sapiens), sequence (P40261 whole entry, looked up): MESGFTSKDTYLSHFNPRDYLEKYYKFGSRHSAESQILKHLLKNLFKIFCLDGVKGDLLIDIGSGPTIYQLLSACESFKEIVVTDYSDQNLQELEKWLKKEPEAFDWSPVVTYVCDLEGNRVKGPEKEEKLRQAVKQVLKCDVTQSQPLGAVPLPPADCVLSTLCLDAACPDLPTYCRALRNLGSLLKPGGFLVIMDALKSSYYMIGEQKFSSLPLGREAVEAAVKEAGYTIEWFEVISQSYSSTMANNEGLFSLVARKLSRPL
Calcium and integrin-binding protein 1 (Homo sapiens), sequence (Q99828 whole entry, looked up): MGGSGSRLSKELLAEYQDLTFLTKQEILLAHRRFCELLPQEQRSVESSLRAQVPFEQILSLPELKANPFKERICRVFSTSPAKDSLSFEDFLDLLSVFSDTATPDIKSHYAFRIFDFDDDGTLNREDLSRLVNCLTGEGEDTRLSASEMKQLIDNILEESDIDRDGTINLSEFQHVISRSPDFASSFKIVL
Phenylethanolamine N-methyltransferase (Homo sapiens), sequence (P11086 whole entry, looked up): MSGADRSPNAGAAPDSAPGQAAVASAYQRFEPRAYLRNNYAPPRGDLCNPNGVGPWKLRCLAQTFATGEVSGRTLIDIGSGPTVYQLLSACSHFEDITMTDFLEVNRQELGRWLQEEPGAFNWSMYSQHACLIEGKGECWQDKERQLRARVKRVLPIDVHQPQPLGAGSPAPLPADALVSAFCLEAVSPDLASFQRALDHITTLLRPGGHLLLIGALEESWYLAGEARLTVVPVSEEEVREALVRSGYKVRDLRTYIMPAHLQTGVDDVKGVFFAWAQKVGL
N-terminal Xaa-Pro-Lys N-methyltransferase 1 (Homo sapiens), sequence (Q9BV86 whole entry, looked up): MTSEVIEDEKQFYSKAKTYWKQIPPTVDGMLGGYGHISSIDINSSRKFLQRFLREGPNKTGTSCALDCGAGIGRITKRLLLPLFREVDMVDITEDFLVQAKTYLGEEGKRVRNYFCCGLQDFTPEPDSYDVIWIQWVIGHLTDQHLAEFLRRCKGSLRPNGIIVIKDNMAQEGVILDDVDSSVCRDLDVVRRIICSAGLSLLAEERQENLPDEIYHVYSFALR

For `CN(C)CCCNc1c2ccccc2nc2c1[nH]c1ccccc12`, the Potency [1] was 2.31 µM (active), the Potency [2] was 1.84 µM (active) and the Potency [3] was 2.06 µM (active). The Potency [4] was 22.7 µM (active).

With `O=C1CCCC2=C1C1(CCSCC1)N=C(Nc1nc3ccccc3o1)N2` the Potency [1] was “inactive”, the outcome [5] was “inactive” and the Potency [2] was “inactive”. For the same compound, the Potency [3] was “inactive” and the Potency [4] was “inactive”.

With `O=C1c2ccccc2-c2c(NCCc3ccccc3)c(=O)[nH]c3cccc1c23` the Potency [1] was 1.16 µM (active), the Potency [2] was 5.17 µM (active) and the Potency [3] was 4.61 µM (active). For the same compound, the Potency [4] was “inactive”.

With `COC(=O)C#Cc1ccc([N+](=O)[O-])cc1` the Potency [1] was 18.4 µM (active), the Potency [2] was 4.61 µM (active) and the Potency [3] was 4.11 µM (active). The Potency [4] was “inactive”.

In the case of `Cc1cn([C@H]2C[C@H](O)[C@@H](CO)O2)c(=O)nc1N`, the Potency [1] was “inactive”, the Potency [2] was “inactive” and the Potency [3] was “inactive”. The Potency [4] was “inactive”.

In the case of `CNc1ncc2cc(-c3cc(NC(=O)NCCC(C)(C)C)c(F)cc3C)c(C)nc2n1`, the Potency [1] was 4.61 µM (active), the Potency [6] was “inactive” and the Potency [2] was 0.417 µM (active). The Potency [3] was 0.59 µM (active), the Potency [4] was “inactive” and the Potency [7] was “inactive”. The Z-AUC [8] was -1.04 (inactive), the Z-AUC [8, 18] was -0.267 and the Z-AUC ([8]; measured here: PEO4 Z-AUC) was -0.215.

In the case of `O=C(c1ccc(-c2ccc(Cl)cc2)o1)N(Cc1ccccn1)c1ccc(N2CCNCC2)cc1`, the Potency [1] was “inactive”, the Potency [2] was 13 µM (active) and the Potency [3] was 16.4 µM (active). The Potency [4] was “inactive”.

With `C=CC(=O)Nc1cccc(Nc2nc(Nc3ccccc3)ncc2C)c1` the Potency [1] was 13 µM (active), the Potency [2] was 8.2 µM (active) and the Potency [3] was 8.2 µM (active). The Potency [4] was “inactive”.

With `Cc1cc(I)ccc1Nc1c(C(=O)NOCC2CC2)cc(F)c(F)c1F` the Potency [1] was 18.4 µM (active), the Potency [9] was “inactive” and the Potency [2] was 8.33 µM (active). For the same compound, the Potency [3] was 7.42 µM (active), the Potency [4] was “inactive” and the Z-AUC [8] was 0.467 (inactive). The Z-AUC [8, 18] was 0.0632 and the Z-AUC ([8]; measured here: PEO4 Z-AUC) was 0.231.

In the case of `NC1CCCN(c2c(/C=C3\SC(=O)NC3=O)cccc2-c2ccccc2)C1` (stereo unspecified), the Potency [10] was “inactive”, the Potency [4] was “inactive” and the Z-AUC [8] was -0.874 (inactive). It also gave a Z-AUC [8, 18] of -0.352 and a Z-AUC ([8]; measured here: PEO4 Z-AUC) of -1.12.

For `O=S(=O)(/N=C/c1c(O)ccc2ccccc12)c1cccs1`, the Potency [1] was “inactive”, the Potency [2] was “inactive” and the Potency [3] was “inactive”.

With `COc1cc(Br)c(C[N+]2(CCOCCC3CCC4CC3C4(C)C)CCOCC2)cc1OC` (stereo unspecified) the Potency [1] was “inactive”.

For `CC(C)(C)n1nc(-c2cccc3ccccc23)c2c(N)ncnc21`, the Potency [1] was “inactive”.

With `Cn1cc(C2=C(c3cn(CCCSC(=N)N)c4ccccc34)C(=O)NC2=O)c2ccccc21` the Potency [11] was “inactive”, the Potency [1] was “inactive” and the Potency [12] was “inactive”. The Potency [9] was “inactive”, the Potency [13] was 6.02 µM (active) and the Potency [2] was 1.46 µM (active). For the same compound, the Potency [3] was 1.64 µM (active).

With `O=C(Nc1cccc(Nc2cc(Nc3cccc(C(F)(F)F)c3)ncn2)c1)C1CC1` the Potency [1] was 0.92 µM (active), the Potency [2] was 0.731 µM (active) and the Potency [3] was 0.92 µM (active). The activity [14] was -58%, the Potency [15] was 21.5 µM (active) and the activity [16] was -68.1%. The activity [17] was -61.4% and the Potency [4] was “inactive”.

Source: PubChem BioAssay (NCATS)
